We go through 40 sequences from the OligoGym collection.
Further: reference of the scale not given here.

One experiment has as its target PSKH2. The experiment can be described thus: pooled miR-30 sensor sort-seq; sequence = guide strand. As to conditions: shRNA.
TTGGTTTTGACCTTCGTGCTTG yielded a sensor-assay potency score (higher = more potent) of 0.0948.

For the sequence TTTTCGACTCTTCACCTGGATG, the sensor-assay potency score (higher = more potent) is -1.22.

Consider TAGAAGACTGTGCAGATCCAGG, for which the sensor-assay potency score (higher = more potent) was -0.858.

Consider TTGTCTATAAAGTCCTTCGCCA, for which the sensor-assay potency score (higher = more potent) was -0.69.

In the case of TACCATGTAAACTTGATCCTCA, the sensor-assay potency score (higher = more potent) is 0.763.

TTTGTCTATAAAGTCCTTCGCC gave a sensor-assay potency score (higher = more potent) of -0.325.

Sequence TTTGTGAGAATAATGTGACTTA gave a sensor-assay potency score (higher = more potent) of 0.516.

With TTACCATGTAAACTTGATCCTC, the sensor-assay potency score (higher = more potent) is -0.301.

TTGACCTTCGTGCTTGGCCCAA: the sensor-assay potency score (higher = more potent) is -1.26.

Consider TTGCCTTTCAGAATCTTCCTGT, for which the sensor-assay potency score (higher = more potent) was 0.856.

The next experiment concerns the target PSMB6. The description is as above. As to conditions: shRNA.
TCAGCTTGTCAGTCACTCGATT gave a sensor-assay potency score (higher = more potent) of -0.432.

GTATCGGTAACACATCTCCTTA showed a sensor-assay potency score (higher = more potent) of -1.65.

On to TTGCAGACACTCTTCCTTGGTC, for which the sensor-assay potency score (higher = more potent) was -0.171.

Consider TTAAATTTTGCATCAGTACAGG, for which the sensor-assay potency score (higher = more potent) was -0.777.

With TTGTCAGTCACTCGATTGGCGA, the sensor-assay potency score (higher = more potent) is -1.6.

TTCAATGCTGTGGAAACCGAGC had a sensor-assay potency score (higher = more potent) of -0.63.

Sequence TAGGTAGCATCAACATAGCCAT displayed a sensor-assay potency score (higher = more potent) of -0.545.

On to TTGTTCTGGAGTCCGCCCCCAG, for which the sensor-assay potency score (higher = more potent) is -1.38.

Take TAGCCATAGATGTAGGAGCTCC: the sensor-assay potency score (higher = more potent) was -0.837.

Sequence AATGCTGTGGAAACCGAGCTGG yielded a sensor-assay potency score (higher = more potent) of -0.331.

TCGTGAATAGGTGTCAGCTTGT: the sensor-assay potency score (higher = more potent) was -0.101.

TATCGGTAACACATCTCCTTAA displayed a sensor-assay potency score (higher = more potent) of -0.95.

For another experiment, the target named is PSMC1. The description is as above. As to conditions: shRNA.
The sequence TAATGGTTTCATTTGTTCCTGA showed a sensor-assay potency score (higher = more potent) of -0.172.

Take TTTAATTCTCTCTAACTTCAGT: the sensor-assay potency score (higher = more potent) was -0.456.

The sequence AATATCTGCATAGGTCTCCTGG had a sensor-assay potency score (higher = more potent) of -0.497.

TTGTGGTTGAGCAGGACCGAGC: the sensor-assay potency score (higher = more potent) was -1.36.

Regarding TTGCCTTGATGTCAGCACCAGA, the sensor-assay potency score (higher = more potent) was -0.927.

Sequence TTTCTTGTCCTTGTCATCCTTC gave a sensor-assay potency score (higher = more potent) of 0.111.

As for TAATTCTCTCTAACTTCAGTAA, the sensor-assay potency score (higher = more potent) is -0.505.

TTGAGCAGGACCGAGCAGCCAG yielded a sensor-assay potency score (higher = more potent) of -1.07.

TTGTCCTTGTCATCCTTCTTGC gave a sensor-assay potency score (higher = more potent) of -0.829.

TTCAGCAGTTCCAACATTGTTC: the sensor-assay potency score (higher = more potent) is -0.616.

On to AACTTCAGTAATTTTAACCGGC, for which the sensor-assay potency score (higher = more potent) amounted to 0.102.

A further experiment deals with PSMD14. The description is as above. As to conditions: shRNA.
The sequence TAGTCCATGAATTAATGCCTGG registered a sensor-assay potency score (higher = more potent) of -1.08.

As for TACATCCACATGTTCCTCCAAA, the sensor-assay potency score (higher = more potent) was -0.84.

The sequence TAACATTTTTAACAGTGCCAGG registered a sensor-assay potency score (higher = more potent) of -1.43.

TTAACATTTTTAACAGTGCCAG returned a sensor-assay potency score (higher = more potent) of -1.04.

The sequence TTCTTCTACAGCCTTATTGTAA showed a sensor-assay potency score (higher = more potent) of -1.22.

As to TATCTTCTTCTTCTACAGCCTT, the sensor-assay potency score (higher = more potent) was -0.722.

Sequence TAGCAACATCTTCTGTTCCAGT registered a sensor-assay potency score (higher = more potent) of -0.472.
